Shown are actives, neighbours in structure and some others; about 22% of the full set was active somewhere.
CYP2C9 activ – activators of human CYP2C9. P11712. recombinant CYP2C9, luciferin-H conversion, luminescence; hits give high values; factor 1 = untreated enzyme, 0 = blocked. activation factor at 5 µM. hit rate 1.4% among 96,000;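 active = activation factor of 2 or more for CYP2C9 at a 5 µM dose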
F-actin modifier – alters cytoskeleton assembly in HUVEC cells | AID 836 | HUVEC TNFa F-actin phalloidin imaging, high content | hit rate 0.18% among 91,000 | inhibition, % at 2 µM;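 active = inhibition above the batch mean plus 3 SD and confirmed as a hit by visual image inspection, cut at about 30% in these data, passing the limit was not always enough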
CYP2C19 act – activators of human cytochrome P450 2C19. recombinant CYP2C19, luciferin-H EGE luminescence; hits give high values; 0 = fully inhibited enzyme, 1 = untreated enzyme. 96,000 tested, under 10 active. P33261. AID 1025. activation factor at 5 µM;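 active = activation factor of at least 2 at 5 µM in the primary screen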
Target sequence (P33261 whole entry, looked up): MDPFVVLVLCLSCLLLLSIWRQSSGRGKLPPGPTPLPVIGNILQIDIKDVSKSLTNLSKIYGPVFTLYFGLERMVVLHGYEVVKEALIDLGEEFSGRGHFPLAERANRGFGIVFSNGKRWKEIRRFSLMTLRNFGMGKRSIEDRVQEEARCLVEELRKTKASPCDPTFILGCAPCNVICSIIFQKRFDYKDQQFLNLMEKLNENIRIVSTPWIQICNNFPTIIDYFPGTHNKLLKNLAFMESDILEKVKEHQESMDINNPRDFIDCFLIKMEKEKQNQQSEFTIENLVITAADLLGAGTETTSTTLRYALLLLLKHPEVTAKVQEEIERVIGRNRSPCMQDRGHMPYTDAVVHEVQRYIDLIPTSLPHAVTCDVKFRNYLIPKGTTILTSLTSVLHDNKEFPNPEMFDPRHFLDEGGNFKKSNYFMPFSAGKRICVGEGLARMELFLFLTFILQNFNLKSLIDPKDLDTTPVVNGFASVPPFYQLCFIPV
E-sel TNF inh – blocks E-selectin expression induced by TNF alpha. AID 1246. inhibition, % at 2 µM. HUVEC TNFa-induced E-selectin immunofluorescence, high content. hit rate 0.71% among 120,000;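 active = inhibition above the batch mean plus 3 SD, and confirmed as a hit on visual image review, cut at about 43% in these data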
CYP2C9 inh – human CYP2C9 inhibition; P11712; CYP2C9 Supersomes, luciferin-H conversion, luminescence; inhibition, % at 5 µM; hit rate 20% among 96,000;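 active = blocking of liver enzyme CYP2C9 beyond about 50% at 5 µM, limit read from the data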
CYP2C19 inhib – human CYP2C19 inhibition; CYP2C19 Supersomes, luciferin-H EGE luminescence, 30 min; P33261; hit rate 21% among 96,000; inhibition, % at 5 µM;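 active = CYP2C19 inhibition above a set limit at 5 µM in the primary screen, cut at about 50% in these data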
A number is an active result; - = inactive; . = no result given.

SMILES | CYP2C9 activ | F-actin modifier | CYP2C19 act | E-sel TNF inh | CYP2C9 inh | CYP2C19 inhib
O=C(CCn1cccc1)NCc1ccc(Cl)cc1 | - | - | - | . | - | 64
CN(CC(=O)NCc1ccccn1)S(=O)(=O)c1ccc(Cl)cc1 | - | . | - | - | - | -
CCC1=NNc2cccc3c(OC)ccc1c23 | - | - | - | - | - | -
Cc1occc1C(=O)N/N=C/c1cccs1 | - | - | - | - | - | -
CCn1c(SCC(=O)NCCc2ccc(OC)c(OC)c2)nc2c1c(=O)n(C)c(=O)n2C | - | - | - | - | - | -
Cc1ccc2cc(CN(Cc3ccccc3)Cc3nnnn3C3CCCC3)c(=O)[nH]c2c1 | - | - | - | . | 82 | 87
COc1ccc(C(=O)Nc2cc(C(F)(F)F)ccc2-n2cncn2)cc1 | - | . | - | - | - | -
O=C(CSc1nc2ccccc2c(=O)n1Cc1ccccc1)NCc1ccco1 | - | - | - | - | - | -
Nc1ccc2c(c1)COc1ccccc1O2 | - | . | - | - | - | 69
COC(=O)c1sc(NC(=O)COc2ccccc2)nc1C | - | - | - | - | 94 | 71
CC(=O)N1CCN(CCN=CC2=C(O)CC(c3ccc(Cl)cc3)CC2=O)CC1 (stereo not drawn) | - | - | - | - | - | -
Cc1ccc2nc(N3C(=O)C(O)=C(C(=O)c4ccco4)C3c3cccs3)sc2c1 (stereo not drawn) | - | - | - | . | 96 | -
Cc1ccc(-n2nnnc2-c2cnc(N3CCCC3)nc2C(F)(F)F)cc1 | - | - | - | - | 76 | 87
COCCOC(=O)c1[nH]c2c(c1C)C(=O)CC(c1cccs1)C2 (stereo not drawn) | . | . | . | - | . | .
CC(C)(C)c1cc(-c2ccco2)c(C#N)c(SCC#N)n1 | - | - | - | - | 95 | -
O=C(Nc1ccccc1N1CCOCC1)c1ccccc1[N+](=O)[O-] | - | - | - | - | - | -
Cc1[nH]n(-c2ccccc2)c(=O)c1C1(C(F)(F)F)C(=O)N(c2ccccc2)C2=C1C(=O)CC(C)(C)C2 (stereo not drawn) | - | - | - | - | 73 | -
Cc1ccc(N(CCCCN2C(=O)c3ccccc3C2=O)C(=O)c2cccs2)cc1 | - | - | - | - | 66.0 | 61.2
O=S(=O)(/C=C/c1ccccc1)N1CCN(c2cccc(Cl)c2)CC1 | - | - | - | - | 75.6 | 92.9
Cc1cc(N2CCCCC2)n2nc(C)c(-c3ccccc3)c2n1 | - | - | - | - | - | -
COc1ccc(N2CCN(C(c3ccccc3OC)c3nnnn3C3CCCC3)CC2)cc1 (stereo not drawn) | - | . | - | - | 77 | 76
CC(=O)C1=C(O)CCC1=NCCc1ccccc1 | - | - | - | - | - | -
CCOC(=O)c1c(C)[nH]c(C)c1C(=O)COC(=O)c1cccc(S(=O)(=O)NC)c1 | - | - | - | - | - | 100
CN(C)S(=O)(=O)c1cc(C(=O)NCC2CCCO2)c(Cl)cc1Cl (stereo not drawn) | - | - | - | - | - | -
COC(=O)c1sc(Nc2ccccc2)nc1C | - | - | - | - | - | 58
SMILES | CYP2C9 activ | F-actin modifier | CYP2C19 act | E-sel TNF inh | CYP2C9 inh | CYP2C19 inhib
CCCn1c(C(=O)OC)cc2c1ccn2-c1ccc(F)cc1 | - | - | - | - | - | -
Cc1cc(C)nc(N2CCCC(C(=O)NCc3ccccc3)C2)n1 (stereo not drawn) | . | - | . | - | . | .
N#CC1=C(SCC(=O)NC23CC4CC(CC(C4)C2)C3)NC(=O)C(C#N)C12CCCCC2 (stereo not drawn) | . | - | . | - | . | .
COc1ccc(S(=O)(=O)N(C)CC(=O)NC2CCCC2)cc1Cl | - | - | - | - | - | 55
NC(=O)c1ncc(C(F)(F)F)cc1Cl | . | . | . | - | . | .
CC(C(=O)N1CC2(C)CC1CC(C)(C)C2)N1C(=O)c2ccccc2C1=O (stereo not drawn) | - | - | - | - | - | -
CCNC(=S)NNC(=O)c1cc(C2CC2)nc2ccccc12 | - | - | - | - | 50.9 | -
CC1(C)CC(=O)C2=C(C1)Nc1[nH]n(-c3ccccc3)c(=O)c1C2c1ccc2c(c1)OCO2 (stereo not drawn) | - | - | - | - | - | 55
O=C(Nc1cccc2cccc(NC(=O)c3ccco3)c12)c1ccco1 | - | - | - | - | - | 69.4
CCc1ccc(/C=N/NC(=O)c2cc(-c3ccccc3OC)nc3ccccc23)s1 | - | - | - | . | 94 | 66
Fc1ccccc1CSc1nncn1NC/C=C/c1ccccc1 | - | - | - | - | - | 53
O=C(CSc1nnc2scc(-c3ccc(Cl)cc3)n12)NCc1ccco1 | - | - | - | - | - | 56

Source: PubChem BioAssay
